Assay outcomes: PubChem BioAssay, Sanford-Burnham Center for Chemical Genomics
CF NFkB inh = blocks PAF-induced NF-kB reporter in cystic fibrosis cells. KKLEB NF-kB-GFP reporter, GFP fluorescence overnight. inhibition, % at 5 µM. 360,000 tested, 0.86% active;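 active = at least 50% inhibition at 5 µM, scaled per plate between neutral and stimulator controls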;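 also: PAF is a Pseudomonas aeruginosa culture filtrate used as stimulus; plate controls were PAF-stimulated DMSO wells for no effect and unstimulated DMSO wells for full effect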
HIF-2a block = blocks HIF-2a reporter activity. 786-0 RCC cells HIF-2a reporter, luciferase luminescence, overnight. inhibition, % at 18.8 µM. 360,000 tested, 0.72% active. AID 624352;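 active = inhibition of the luminescence signal of 40% or more relative to plate controls, in a single-dose primary screen at 18.75 µM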
TWEAK Fn14 block = blocks TWEAK-Fn14 interaction in a reporter cell assay; AID 1159606; inhibition, % at 10 µM; TWEAK-stimulated Fn14 reporter cells, luciferase luminescence, 8 h; 360,000 tested, 2% active; in the data active = inhibition above about 50%
Peg3 prom inh-1 = inhibitors of Peg3 promoter. HeLa PEG-Prom luciferase reporter, luminescence, overnight. inhibition, % at 20 µM. 360,000 tested, 1.7% active. AID 588405;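 active = inhibition of at least 50% at 20 µM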
KKLEB cytotox = reduces viability of KKLEB cystic fibrosis airway cells; KKLEB CF airway cells viability, ATPlite luminescence, overnight; active compounds read low; cells stimulated with P. aeruginosa culture filtrate; activity change (cytotoxicity), % at 5 µM; 360,000 tested, 0.36% active; AID 602141;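 active = corrected activity change at or below -50% at 5 µM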
TROY signal inh = inhibitors of TROY-dependent NF-kB signaling | Q293 LMP1-TROYcd NF-kB luciferase reporter, 4 h | inhibition, % at 10 µM | 360,000 tested, 0.98% active;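 active = compounds whose plate-normalised and pattern-corrected inhibition of the luciferase reporter signal at the single screening dose is 50% or more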
Peg3 prom inh-2 = Peg3 promoter inhibition confirmation. HeLa PEG-Prom luciferase reporter, luminescence, overnight. shares compounds with Peg3 prom inh-1. AID 602417. 1,300 tested, 84% active. inhibition, % at 20 µM;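 active = at 20 µM dose, 40% or more inhibition averaged across four replicates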
* hit, by the source's call; nt = not tested or not shown. Shown are actives, neighbours in structure and some others; about 3.9% of the full set was active somewhere.

SMILES | CF NFkB inh | HIF-2a block | TWEAK Fn14 block | Peg3 prom inh-1 | KKLEB cytotox | TROY signal inh | Peg3 prom inh-2
O=C(COc1coc(CN2CCc3ccccc3C2)cc1=O)Nc1cccc(F)c1 | -7 | -26 | -10 | -18 | -3 | -49 | nt
CCC(C)n1cnc2c(c1=O)c1nc3ccccc3nc1n2-c1ccc2c(c1)OCCO2 (stereo unspecified) | 9 | -7 | -15 | 56* | -17 | 6 | 18
COc1ccc(C(NC(=O)C(C)C)c2ccc3cccnc3c2O)cc1 (stereo unspecified) | 3 | 23 | 22 | 61* | -9 | 4 | 66*
COC(=O)[C@@]1(Cc2ccc(F)cc2)[C@H]2C(CC(=O)C(=O)N3CCCC3)C(=O)C[C@H]2CN1C(=O)c1ccccc1 (stereo partly specified) | nt | 14 | 1 | nt | nt | -15 | nt
COc1ccccc1C(=O)Nc1nc2ccccc2[nH]1 | -6 | 93* | 107* | 98* | -74* | 89* | 92*
CCC(=C(c1ccc(OC)cc1)c1ccc(OC)cc1)c1cn(CC(O)CN2CCN(C)CC2)c2ccccc12 (stereo unspecified) | 21 | 12 | 7 | 105* | -25 | -4 | 101*
COc1ccc(-c2cc(-c3nnc(COC(=O)c4ccc(O)cc4)o3)c3ccccc3n2)cc1OC | 43 | -14 | 31 | 52* | 1 | 0 | 34
C#CCOCCOCCOCCNc1nc(N2CCN(C(=O)CCCCCCCCCCNC(=O)[C@@H](CCC(=O)O)n3cc(CCCCCN)nn3)CC2)nc(N2CCN(C(=O)CCCCCCCCCCNC(=O)[C@H]([C@@H](C)CC)n3cc(CCCCCN)nn3)CC2)n1 | 0 | -17 | -62 | -40 | 19 | -9 | nt
[O-][n+]1onc2c1CCc1c-2nn(-c2ccccc2Cl)[n+]1[O-] | 0 | 4 | 25 | 47 | -13 | 5 | nt
Cc1ccc(-c2nn(-c3ccccc3)cc2/C=C/C(=O)OCC(=O)NC2CC2)o1 | -28 | -11 | 26 | 10 | 6 | 56* | nt
NC1=C(Br)C(=O)c2ncccc2C1=O | 79* | 83* | 103* | 102* | -64* | 68* | 99*
O=S(=O)(NC1CC(NS(=O)(=O)OCC(Cl)(Cl)Cl)C2CCCCC12)OCC(Cl)(Cl)Cl (stereo unspecified) | 32 | -32 | 5 | 57* | -1 | 8 | 93*
COc1ccc(N2CCN(C(=O)CCS(=O)(=O)c3ccc4c(c3)NC(=O)C(C)S4)CC2)cc1 (stereo unspecified) | -9 | 10 | -1 | 13 | 14 | -10 | nt
CCOc1cccc2sc(N(CCCN(C)C)C(=O)c3ccc(S(=O)(=O)N(CC)Cc4ccccc4)cc3)nc12 | 9 | -5 | 10 | 95* | -16 | 10 | 97*
COc1ccccc1N1CCN(C(=O)CSc2ccccc2)CC1 | 3 | -153 | -21 | -138 | 8 | -44 | nt
CCOC(=O)CSc1nnc(-c2c[nH]c3ccccc23)o1 | -11 | 26 | -18 | -5 | -14 | -34 | nt
O=C(Oc1c(-c2ccccc2)c(=O)n2c3c(cccc13)CC2)c1ccco1 | 22 | -3 | 4 | 9 | 8 | 11 | nt
Cc1ncc(CO)c(/C=N/Nc2ccc(C(F)(F)F)cn2)c1O | 6 | 11 | 25 | 62* | 2 | -4 | 67*
Cc1cc(Br)ccc1NC(=O)CN1C(=O)C2C3CC(c4ccccc4)C(C3)C2C1=O (stereo unspecified) | -19 | -22 | 23 | 56* | -7 | 25 | 63*
COc1cccc(-c2cnc3c(NC=O)cc(-c4cccc(C(=O)N(C)C)c4)cn23)c1 | -37 | 0 | 1 | 55* | -8 | -16 | 54*
C/C(CC(=O)Nc1ccccn1)=N\NC(=O)C(=O)Nc1cccc(C)c1 | 1 | -3 | 6 | 1 | -5 | -2 | nt
COc1ccc(-c2ccc(-c3nc4c(c(=O)[nH]c(=O)n4Cc4ccccc4)n3C)o2)c([N+](=O)[O-])c1 | 21 | 3 | -1 | 57* | -37 | -25 | 16
Fc1c(F)c(F)c(/C=N/NC(=S)Nc2cccnc2)c(F)c1F | 37 | 20 | 32 | 101* | -17 | 16 | 44*
CC(=O)Nc1ccc(NC(=O)c2nc(S(=O)(=O)Cc3ccccc3)ncc2Cl)cc1 | 96* | 0 | 58* | 102* | -77* | 48 | 96*
COc1cc(CNC(C)(C)CO)cc(Br)c1OCc1ccc(Cl)cc1 | 13 | -18 | -17 | 81* | -11 | -10 | 91*
SMILES | CF NFkB inh | HIF-2a block | TWEAK Fn14 block | Peg3 prom inh-1 | KKLEB cytotox | TROY signal inh | Peg3 prom inh-2
Cc1onc(-c2ccc(Cl)cc2Cl)c1-c1csc(N/N=C/c2ccccc2Cl)n1 | 20 | 28 | -16 | 65* | -26 | -20 | 37
CN(C)c1ccc(/C=C(\C#N)c2ccccn2)cc1 | -6 | 31 | 94* | 78* | -91* | 74* | 49*
Cc1sc2nc(C(C)C)nc(SCC(=O)NCc3ccco3)c2c1C | -6 | 21 | -1 | 59* | -10 | -19 | 32
CNCC[C@@H](Oc1ccc(C(F)(F)F)cc1)c1ccccc1 | 14 | -12 | 10 | 74* | -21 | 10 | 69*
O=C(N/N=C/c1ccccc1C(=O)O)c1cc(-c2ccc3c4c(cccc24)CC3)n[nH]1 | 14 | -39 | -23 | -29 | 14 | -43 | nt
CCCCCCCCOC(=O)c1cc([N+](=O)[O-])c(Sc2ncnc3nc[nH]c23)c([N+](=O)[O-])c1 | 2 | -53 | 20 | 83* | -9 | -4 | 73*
Cc1cc(C(=O)Nc2ccccc2)c(C)o1 | -2 | -96 | -15 | -81 | -9 | 20 | nt
Cc1ccc(C)c(S(=O)(=O)N2CCN(c3nc(-c4cccnc4)nc4ccccc34)CC2)c1 | 13 | -9 | 30 | 64* | 2 | 12 | 47*
Nc1cccc(-c2nc3ccccc3s2)c1 | -17 | -67 | 34 | -135 | -2 | 22 | nt
Cc1ccc(NC(=O)c2cc(-c3ccccc3)n[nH]2)cc1 | 14 | -230 | -53 | -122 | 2 | -53 | nt
COc1cc(-c2cc3nc(NCc4cccc(Cl)c4)ccn3n2)cc(OC)c1OC | -90 | -46 | 65* | 25 | -4 | 42 | nt
CCN1CCCC1CN(Cc1cc2ccc(C)cc2[nH]c1=O)C(=S)Nc1ccc(OC)cc1 (stereo unspecified) | 14 | 35 | 1 | 63* | -5 | -14 | 80*
CCN(c1ccccc1)S(=O)(=O)c1cc(C(=O)Nc2ccccc2Cl)ccc1F | -4 | 19 | 8 | 22 | -1 | -25 | nt
COCCN1C(=O)Cc2c1nc(N)c1c(N)nc(N3CCN(c4ccc(F)cc4)CC3)c(C#N)c21 | -13 | 11 | 7 | 24 | 9 | 10 | nt
CCN(c1ccccc1)S(=O)(=O)c1ccc(C(=O)N(CCCN(C)C)c2nc3cc4c(cc3s2)OCO4)cc1 | 24 | -3 | -9 | 52* | -4 | -1 | 81*
Cc1cccc(-c2noc(CN(C)C(=O)c3ccoc3C)n2)c1 | -9 | -76 | 6 | -72 | 11 | -40 | nt
